Several values for one entry are separate records, joined by “and”; a condition that tells them apart may be missing. Identical values can stand only once. Inconclusive results are not listed. A structure can be active in one record and inactive in another. Activity calls are given as the source filed them. How the source made its calls, unless noted: active means hit-call score of the fitted dose curve at least 0.9, where 1 is the maximum; inactive means score below 0.9.
Columns and labels:
[1] = target: human RAR-related Orphan Receptor gamma (RORg), RORC (gene 6097) (UniProt P51449); test: ATG_RORg_TRANS: Attagene TRANS-FACTORIAL HepG2 Assay for human RAR-related Orphan Receptor gamma (RORg) (AID 2283011; active means hit-call score of the fitted dose curve at least 0.9, where 1 is the maximum;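 on AC50: potency for induction of reporter transcripts above DMSO so activators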)
Chain of human RAR-related Orphan Receptor gamma (RORg), RORC (gene 6097) (P51449 whole entry, looked up, the tested form may be a part): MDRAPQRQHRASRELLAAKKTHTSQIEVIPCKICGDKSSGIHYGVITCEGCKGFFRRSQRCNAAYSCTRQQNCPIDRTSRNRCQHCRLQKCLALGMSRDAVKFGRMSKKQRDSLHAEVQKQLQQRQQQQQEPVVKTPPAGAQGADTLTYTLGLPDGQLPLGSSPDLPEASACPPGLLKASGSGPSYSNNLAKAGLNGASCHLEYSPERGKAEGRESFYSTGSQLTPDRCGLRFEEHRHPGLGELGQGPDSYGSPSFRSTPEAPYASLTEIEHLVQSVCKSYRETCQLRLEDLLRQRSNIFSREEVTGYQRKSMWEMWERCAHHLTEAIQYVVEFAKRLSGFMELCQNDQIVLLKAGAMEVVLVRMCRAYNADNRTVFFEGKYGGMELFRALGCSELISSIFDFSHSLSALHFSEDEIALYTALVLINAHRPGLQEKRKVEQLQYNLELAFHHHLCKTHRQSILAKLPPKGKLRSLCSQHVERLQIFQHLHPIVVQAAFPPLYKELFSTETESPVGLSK
Method in brief: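 Reporter transcripts from a transfected RORg-GAL4 chimera in HepG2 cells were quantified 24 h after dosing by RT-PCR, 6-FAM labelling, HpaI digestion and capillary electrophoresis; increases over DMSO baseline were fitted.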

[2] = target: Retinoic acid receptor RXR-alpha (Homo sapiens) (UniProt P19793); test: ATG_RXRa_TRANS: Attagene TRANS-FACTORIAL HepG2 Assay for human Retinoid X Receptor alpha (RXRa) (AID 2283012; active means hit-call score of the fitted dose curve at least 0.9, where 1 is the maximum)
Chain of Retinoic acid receptor RXR-alpha (Homo sapiens) (P19793 whole entry, looked up, the tested form may be a part): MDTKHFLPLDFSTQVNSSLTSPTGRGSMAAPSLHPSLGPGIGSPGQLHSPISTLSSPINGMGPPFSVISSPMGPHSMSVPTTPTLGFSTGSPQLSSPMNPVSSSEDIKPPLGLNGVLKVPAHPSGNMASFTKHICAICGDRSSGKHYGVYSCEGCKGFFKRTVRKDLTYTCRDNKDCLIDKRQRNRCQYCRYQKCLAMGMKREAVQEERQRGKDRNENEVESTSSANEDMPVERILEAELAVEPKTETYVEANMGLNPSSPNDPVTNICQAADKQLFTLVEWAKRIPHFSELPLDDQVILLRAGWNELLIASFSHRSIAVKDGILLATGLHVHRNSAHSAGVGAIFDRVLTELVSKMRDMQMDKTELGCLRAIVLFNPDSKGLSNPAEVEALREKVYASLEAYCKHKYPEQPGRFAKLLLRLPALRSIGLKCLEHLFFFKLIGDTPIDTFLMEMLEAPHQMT
Method in brief: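 Cells (HepG2) carried transiently transfected GAL4-responsive reporter units. Following a 24 h chemical incubation, reporter mRNA induction was read via RT-PCR fragment analysis; DMSO served as negative control and baseline.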

[3] = target: human Retinoid X Receptor beta (RXRb), RXRB (gene 6257) (UniProt P28702); test: ATG_RXRb_TRANS: Attagene TRANS-FACTORIAL HepG2 Assay for human Retinoid X Receptor beta (RXRb) (AID 2283013; active means hit-call score of the fitted dose curve at least 0.9, where 1 is the maximum)
Chain of human Retinoid X Receptor beta (RXRb), RXRB (gene 6257) (P28702 whole entry, looked up): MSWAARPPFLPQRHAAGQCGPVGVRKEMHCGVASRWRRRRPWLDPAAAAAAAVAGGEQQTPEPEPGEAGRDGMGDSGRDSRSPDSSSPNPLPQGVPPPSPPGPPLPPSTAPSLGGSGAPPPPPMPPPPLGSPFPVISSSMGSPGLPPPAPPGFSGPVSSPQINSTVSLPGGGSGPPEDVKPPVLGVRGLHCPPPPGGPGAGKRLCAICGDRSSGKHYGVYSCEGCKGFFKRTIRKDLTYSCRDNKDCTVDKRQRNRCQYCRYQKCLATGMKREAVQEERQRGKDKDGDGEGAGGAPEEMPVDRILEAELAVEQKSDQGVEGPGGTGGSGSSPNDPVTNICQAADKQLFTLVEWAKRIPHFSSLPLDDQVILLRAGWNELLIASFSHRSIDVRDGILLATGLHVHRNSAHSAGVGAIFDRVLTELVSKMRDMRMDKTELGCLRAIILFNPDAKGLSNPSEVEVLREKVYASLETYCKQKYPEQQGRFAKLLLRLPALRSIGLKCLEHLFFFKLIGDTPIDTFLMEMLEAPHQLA
Method in brief: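 Multiplexed TRANS reporter assay in HepG2; 24 h dosing; reporter mRNA by RT-PCR/CE fluorescence; gain-of-signal relative to DMSO.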

[4] = read-out: E-selectin (Homo sapiens) (UniProt P16581); test: BSK_3C_Eselectin: BioMAP Diversity Plus: 3C Assay for Eselectin Biomarker Activity (AID 2283015); conditions: primary human endothelial cells (HUVEC); actives raise or lower the signal;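 further: cell surface E-selectin protein quantified by ELISA 24 h after dosing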
Method in brief: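 E-selectin ELISA readout, fitted bidirectionally relative to DMSO, taken 24 h post-dosing in HUVEC cultures of the 3C system. Overt cytotoxicity tracked with sulforhodamine B staining of parallel wells.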

[5] = read-out: Interleukin-1 alpha (IL1a), IL1A (gene 3552); test: BSK_BE3C_IL1a: BioMAP Diversity Plus: BE3C Assay for Interleukin-1 alpha (IL1a) Biomarker Activity (AID 2283016); conditions: primary human bronchial epithelial cells; actives raise or lower the signal
Method in brief: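 Cultures of primary human bronchial epithelial cells receive test chemical. After 24 h, IL-1a is quantified by ELISA, while parallel wells are fixed in TCA and SRB-stained for total protein. Changes in either direction are fitted relative to DMSO.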

[6] = read-out: Monocyte Chemoattractant Protein-1 (MCP1), CCL2 (gene 6347); test: BSK_4H_MCP1: BioMAP Diversity Plus: 4H Assay for Monocyte Chemoattractant Protein-1 (MCP1) Biomarker Activity (AID 2283018); conditions: primary human endothelial cells (HUVEC); actives raise or lower the signal
Method in brief: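 Readout: MCP-1 ELISA on compound-treated HUVEC, sampled 24 h post-dosing. Baseline and negative control DMSO; bidirectional fit. Overt toxicity checked alongside by sulforhodamine B protein staining at time of biomarker measurement.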

[7] = read-out: Human Leukocyte Antigen - DR isotype (HLADR), HLA-DRA (gene 3122); test: BSK_3C_HLADR: BioMAP Diversity Plus: 3C Assay for Human Leukocyte Antigen - DR isotype (HLADR) Biomarker Activity (AID 2283019); conditions: primary human endothelial cells (HUVEC); actives raise or lower the signal
Method in brief: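 Bidirectional fitting against DMSO was applied to the HLA-DR ELISA signal from human umbilical vein endothelial cells, 24 h post-dose. Cytotoxicity came from parallel SRB total-protein staining; 3C proliferation was counted by SRB at 48 h.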

[8] = read-out: Interleukin-8 (IL8), CXCL8 (gene 3576); test: BSK_3C_IL8: BioMAP Diversity Plus: 3C Assay for Interleukin-8 (IL8) Biomarker Activity (AID 2283020); conditions: primary human endothelial cells (HUVEC); actives raise or lower the signal
Method in brief: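 Human vascular endothelial cells (umbilical vein) in the 3C system; IL-8 level detected by ELISA at 24 h post-dose, with DMSO as baseline.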

[9] = read-out: Monokine induced gamma interferon (MIG), CXCL9 (gene 4283); test: BSK_3C_MIG: BioMAP Diversity Plus: 3C Assay for Monokine induced gamma interferon (MIG) Biomarker Activity (AID 2283021); conditions: primary human endothelial cells (HUVEC); actives raise or lower the signal
Method in brief: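 After 24 h of treatment, human umbilical vein endothelial cultures (3C system) had their MIG biomarker level determined by ELISA, with DMSO serving as negative control.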

[10] = BSK_3C_SRB: Viability Assessment in the BioMAP Diversity Plus: 3C Assay (AID 2283023); conditions: primary human endothelial cells (HUVEC);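 further: fitted both ways against DMSO so a hit may be signal rise or drop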
Method in brief: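 Cytotoxicity readout in parallel HUVEC 3C cultures: after 24 h compound exposure, cells fixed with 10% TCA, stained with 0.1% SRB and read at 560 nm. Gain or loss relative to DMSO fitted.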

[11] = read-out: Matrix Metallopeptidase 1 (MMP1), MMP1 (gene 4312); test: BSK_BE3C_MMP1: BioMAP Diversity Plus: BE3C Assay for Matrix Metallopeptidase 1 (MMP1) Biomarker Activity (AID 2283024); conditions: primary human bronchial epithelial cells; actives raise or lower the signal
Method in brief: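 Dose cells, wait 24 h, run MMP1 ELISA; cells are human bronchial epithelial primaries. Both increases and decreases relative to DMSO counted.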

[12] = read-out: Pselectin, SELP (gene 6403); test: BSK_4H_Pselectin: BioMAP Diversity Plus: 4H Assay for Pselectin Biomarker Activity (AID 2283026); conditions: primary human endothelial cells (HUVEC); actives raise or lower the signal
Method in brief: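 Human vascular endothelium from umbilical vein; P-selectin measured by ELISA at 24 h post-dose, with cytotoxicity checked by sulforhodamine B total-protein staining in parallel cultures (0.1% SRB after 10% TCA fixation, read at 560 nm).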

[13] = BSK_4H_SRB: Viability Assessment in the BioMAP Diversity Plus: 4H Assay (AID 2283027); conditions: primary human endothelial cells (HUVEC);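 further: cells exposed to compound for 24 h before staining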
Method in brief: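 Human umbilical vein endothelial cells, 24 h after chemical dosing; total protein measured by 0.1% sulforhodamine B staining after 10% TCA fixation, read at 560 nm. Bidirectional fitting against DMSO.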

[14] = BSK_BE3C_SRB: Viability Assessment in the BioMAP Diversity Plus: BE3C Assay (AID 2283028); conditions: primary human bronchial epithelial cells
Method in brief: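 Cytotoxicity read-out: SRB (0.1%) staining of TCA-fixed (10%) human lung bronchial epithelial cells, absorbance 560 nm, 24 h post-dosing. Curves fitted both directions relative to DMSO.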

[15] = read-out: Urokinase-type plasminogen activator receptor (uPAR), PLAUR (gene 5329); test: BSK_4H_uPAR: BioMAP Diversity Plus: 4H Assay for Urokinase-type plasminogen activator receptor (uPAR) Biomarker Activity (AID 2283030); conditions: primary human endothelial cells (HUVEC); actives raise or lower the signal
Method in brief: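 uPAR level read by ELISA on HUVEC cultures (BioMAP 4H) 24 h post-dosing, analyzed for gain or loss relative to DMSO. Parallel SRB staining assessed overt cytotoxicity.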

[16] = target: human Thyroid Receptor alpha (THRa1), THRA (gene 7067) (UniProt P10827); test: ATG_THRa1_TRANS: Attagene TRANS-FACTORIAL HepG2 Assay for human Thyroid Receptor alpha (THRa1) (AID 2283014; active means hit-call score of the fitted dose curve at least 0.9, where 1 is the maximum)
Chain of human Thyroid Receptor alpha (THRa1), THRA (gene 7067) (P10827 whole entry, looked up, the tested form may be a part): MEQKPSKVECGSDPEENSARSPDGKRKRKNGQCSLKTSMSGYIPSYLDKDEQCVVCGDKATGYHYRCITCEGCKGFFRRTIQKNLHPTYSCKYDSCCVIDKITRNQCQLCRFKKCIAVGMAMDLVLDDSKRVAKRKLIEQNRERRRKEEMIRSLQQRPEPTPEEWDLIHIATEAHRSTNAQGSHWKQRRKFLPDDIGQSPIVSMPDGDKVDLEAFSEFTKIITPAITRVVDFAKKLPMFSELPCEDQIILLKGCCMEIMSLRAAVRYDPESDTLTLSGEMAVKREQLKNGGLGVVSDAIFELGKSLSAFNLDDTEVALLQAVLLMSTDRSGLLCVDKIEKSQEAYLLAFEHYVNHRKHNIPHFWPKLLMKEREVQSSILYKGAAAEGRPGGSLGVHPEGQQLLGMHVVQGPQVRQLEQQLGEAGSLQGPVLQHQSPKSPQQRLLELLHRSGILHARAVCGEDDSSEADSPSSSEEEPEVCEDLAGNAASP
Method in brief: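 Transcripts from GAL4-UAS-driven reporters, measured after 24 h compound exposure by RT-PCR plus capillary electrophoresis of 6-FAM-labeled fragments, were fitted for gain of signal relative to DMSO. Cells: transiently transfected HepG2 expressing NR-Gal4 chimeras.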

[17] = target: human Vitamin D Receptor (VDR), VDR (gene 7421) (UniProt P11473); test: ATG_VDR_TRANS: Attagene TRANS-FACTORIAL HepG2 Assay for human Vitamin D Receptor (VDR) (AID 2283022; active means hit-call score of the fitted dose curve at least 0.9, where 1 is the maximum)
Chain of human Vitamin D Receptor (VDR), VDR (gene 7421) (P11473 whole entry, looked up, the tested form may be a part): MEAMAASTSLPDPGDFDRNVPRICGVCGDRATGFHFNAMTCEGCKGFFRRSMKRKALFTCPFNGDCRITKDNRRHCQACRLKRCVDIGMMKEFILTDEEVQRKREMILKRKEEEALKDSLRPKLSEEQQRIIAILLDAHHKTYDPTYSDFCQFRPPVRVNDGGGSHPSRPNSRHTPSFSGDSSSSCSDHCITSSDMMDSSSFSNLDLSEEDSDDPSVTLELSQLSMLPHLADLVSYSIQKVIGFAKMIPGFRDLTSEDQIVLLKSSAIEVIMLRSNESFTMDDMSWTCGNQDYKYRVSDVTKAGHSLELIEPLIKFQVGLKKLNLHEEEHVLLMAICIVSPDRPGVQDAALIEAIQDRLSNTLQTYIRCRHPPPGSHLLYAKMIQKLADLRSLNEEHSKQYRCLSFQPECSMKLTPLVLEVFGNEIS
Method in brief: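 Transactivation by an exogenous VDR-Gal4 chimera in transiently transfected HepG2 cells was measured as reporter transcript level 24 hours after chemical treatment. RT-PCR products were analysed by capillary electrophoresis and fitted in the positive direction relative to DMSO.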

[18] = read-out: Thrombomodulin, THBD (gene 7056); test: BSK_3C_Thrombomodulin: BioMAP Diversity Plus: 3C Assay for Thrombomodulin Biomarker Activity (AID 2283029); conditions: primary human endothelial cells (HUVEC); actives raise or lower the signal
Method in brief: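 Thrombomodulin ELISA, human primary HUVEC, 24 h post-dose; data fitted in both directions relative to DMSO.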

[19] = read-out: Monocyte Chemoattractant Protein-1 (MCP1), CCL2 (gene 6347); test: BSK_3C_MCP1: BioMAP Diversity Plus: 3C Assay for Monocyte Chemoattractant Protein-1 (MCP1) Biomarker Activity (AID 2283017); conditions: primary human endothelial cells (HUVEC); actives raise or lower the signal
Method in brief: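 MCP-1 was measured by ELISA 24 h after dosing in primary HUVEC 3C cultures and fitted in both directions relative to DMSO; cytotoxicity was checked by SRB total-protein staining in parallel wells.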

[20] = BSK_3C_Vis: BioMAP Diversity Plus: 3C Assay for Morphology Visualization (AID 2283025); conditions: primary human endothelial cells (HUVEC);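 further: fitted both ways so gain or loss versus DMSO counts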
Method in brief: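 Endothelial cells from human umbilical vein were treated with test chemicals for 24 h and inspected by light microscopy for changes in cell conformation.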

Measured: AC50

Chain of E-selectin (Homo sapiens) (P16581 whole entry, looked up): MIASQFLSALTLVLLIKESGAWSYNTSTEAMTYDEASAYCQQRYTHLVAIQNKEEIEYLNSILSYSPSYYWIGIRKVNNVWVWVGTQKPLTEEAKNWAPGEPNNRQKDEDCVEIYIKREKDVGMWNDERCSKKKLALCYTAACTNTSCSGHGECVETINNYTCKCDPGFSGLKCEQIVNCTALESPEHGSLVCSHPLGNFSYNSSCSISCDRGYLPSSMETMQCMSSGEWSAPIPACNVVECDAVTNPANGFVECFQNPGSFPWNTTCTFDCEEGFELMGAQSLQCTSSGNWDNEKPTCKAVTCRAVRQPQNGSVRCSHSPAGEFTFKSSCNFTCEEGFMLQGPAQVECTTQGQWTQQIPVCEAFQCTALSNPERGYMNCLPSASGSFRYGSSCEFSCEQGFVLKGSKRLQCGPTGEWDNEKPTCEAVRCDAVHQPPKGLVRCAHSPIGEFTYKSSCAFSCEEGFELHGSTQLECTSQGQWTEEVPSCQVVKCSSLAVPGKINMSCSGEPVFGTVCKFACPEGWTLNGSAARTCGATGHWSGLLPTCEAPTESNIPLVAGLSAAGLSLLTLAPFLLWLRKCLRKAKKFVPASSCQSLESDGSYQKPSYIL

CCCCCCCC1CCC(=O)O1 (stereo not drawn)
not listed: [16] | [17] | [18] | [19] | [20]
inactive: all other assays above

CCCCCCCC/C=C\CCCCCCCC(=O)OC[C@@H](O)[C@H]1OC[C@H](O)[C@H]1O
not listed: [2] | [19] | [20]
inactive: all other assays above

OC(O)(C(F)C(O)(O)C(F)(F)F)C(F)(F)F
inactive: [3] | [4] | [5] | [19] | [6] | [7] | [8] | [9] | [17] | [10] | [11] | [12] | [13] | [14] | [15]
active: [1] 220 µM and 106 µM | [7] 17.6 µM | [15] 20.5 µM

CCCCCCOC(=O)CC(CC(=O)OCCCCCC)(OC(=O)CCC)C(=O)OCCCCCC
not listed: [3] | [16] | [18]
inactive: all other assays above

Cc1ncc([C@@H](CCCCCCc2ccc3c(n2)NCCC3)CC(=O)O)cn1
active: [8] 1.02 µM | [15] 3.97 µM
not listed: [18] | [19]
inactive: all other assays above

Cn1c(=O)c2[nH]cnc2n(C)c1=O
not listed: [3] | [16] | [17] | [18] | [20]
inactive: all other assays above

OCC(CO)(CO)CO
not listed: [2] | [19] | [20]
inactive: all other assays above

C[C@]12C=CC(=O)C=C1CC[C@H]1[C@@H]3C[C@@H](O)[C@](O)(C(=O)CO)[C@@]3(C)C[C@H](O)[C@@]12F
not listed: [2] | [20]
inactive: all other assays above

NNC(=O)c1ccncc1
not listed: [3] | [18]
inactive: all other assays above

C[Si](C)(C)C(F)(F)C(F)(F)C(F)(F)F
not listed: [19] | [20]
inactive: all other assays above

CCCCCCCCCC
not listed: [16] | [19]
inactive: all other assays above

O=C(O)CO
active: [3] 0.679 µM
inactive: [1] | [3] | [16] | [17]

CC[C@H](C)C(=O)O[C@H]1C[C@H](O)C=C2C=C[C@H](C)[C@H](CC[C@@H](O)C[C@@H](O)CC(=O)O)[C@H]21
not listed: [2] | [18] | [19] | [20]
inactive: all other assays above

O=C(N[C@H](CO)[C@H](O)c1ccc([N+](=O)[O-])cc1)C(Cl)Cl
inactive: [1] | [3] | [16]

FC(F)(F)C(F)(F)C(F)(F)C(F)(F)C(F)(F)C(F)(F)I
active: [3] 91.3 µM
inactive: [1] | [2] | [3] | [4] | [5] | [19] | [6] | [7] | [8] | [9] | [17] | [10] | [11] | [12] | [13] | [14] | [15]

Cc1cccc(O)c1C
not listed: [2] | [18] | [19]
inactive: all other assays above

From PubChem BioAssay (EPA / NIEHS)
